This is part of a sample that, as a whole, favours compounds with a hit. Of some 83,000 tested, about 20% had one in any assay.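 For each line, cells grew in 96-well plates with the test compound present at a single concentration for 48 hours.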 Active and inactive are the calls of the source. How the source made its calls: active means growth percent below 10; inactive means the rest.
Legend:
Experiment in all cases: NCI-60 one-dose screen, 48 h (100 = growth as untreated, 0 = no growth, -100 = all killed)
Conditions in all cases: 10 µM unless noted
HCT-15 colon = system: HCT-15 colon
HT29 colon = system: HT29 colon
SNB-75 CNS = system: SNB-75 CNS
SNB-19 CNS = system: SNB-19 CNS
U251 CNS = system: U251 CNS
PC-3 prostate = system: PC-3 prostate
SK-MEL-5 melanoma = system: SK-MEL-5 melanoma
UACC-62 melanoma = system: UACC-62 melanoma
LOX IMVI melanoma = system: LOX IMVI melanoma
SK-MEL-28 melanoma = system: SK-MEL-28 melanoma
SK-MEL-2 melanoma = system: SK-MEL-2 melanoma
EKVX NSCLC = system: EKVX NSCLC
SN12C renal = system: SN12C renal
UO-31 renal = system: UO-31 renal
TK-10 renal = system: TK-10 renal
ACHN renal = system: ACHN renal
A498 renal = system: A498 renal
CCRF-CEM leukemia = system: CCRF-CEM leukemia
MOLT-4 leukemia = system: MOLT-4 leukemia
CAKI-1 renal = system: CAKI-1 renal

Measured: growth

Clc1ccc(-c2cn(-c3ccccc3)c(-c3ccccc3)n2)cc1
inactive: HCT-15 colon 79.4% | HT29 colon 85.3% | SNB-75 CNS 87.7% | SNB-19 CNS 79.1% | U251 CNS 78.2% | PC-3 prostate 59.4% | SK-MEL-5 melanoma 85.9% | UACC-62 melanoma 92.2% | LOX IMVI melanoma 95.8% | SK-MEL-28 melanoma 93.8% | SK-MEL-2 melanoma 110% | EKVX NSCLC 84.5% | SN12C renal 95.9% | UO-31 renal 67.8% | TK-10 renal 92.4% | ACHN renal 94.6% | A498 renal 88.4%
active: CCRF-CEM leukemia -3.48% | MOLT-4 leukemia 7.71%

CCCCCOC(=O)c1ccc(NC(=O)CNCC(C)C)cc1
inactive: HCT-15 colon 86.8% | HT29 colon 80.6% | SNB-75 CNS 86.3% | SNB-19 CNS 90.6% | U251 CNS 93.1% | PC-3 prostate 65.8% | SK-MEL-5 melanoma 95.7% | UACC-62 melanoma 91.6% | LOX IMVI melanoma 94.4% | SK-MEL-28 melanoma 105% | SK-MEL-2 melanoma 103% | EKVX NSCLC 90.8% | SN12C renal 94% | UO-31 renal 66.5% | TK-10 renal 98.5% | A498 renal 71.8% | CCRF-CEM leukemia 74.3% | MOLT-4 leukemia 86.5%

O=C(/C=C/C12c3ccccc3C(c3ccccc31)C1C(=O)N(c3ccc(Cl)cc3)C(=O)C12)c1ccccn1 (stereo unspecified)
inactive: CCRF-CEM leukemia 13.1% | MOLT-4 leukemia 20%
active: HCT-15 colon -35% | HT29 colon 1.52% | SNB-75 CNS -18.7% | SNB-19 CNS -71.9% | U251 CNS -48.3% | PC-3 prostate -19.8% | SK-MEL-5 melanoma -83.5% | UACC-62 melanoma -44.6% | LOX IMVI melanoma -89.4% | SK-MEL-28 melanoma -12.4% | SK-MEL-2 melanoma -19.2% | EKVX NSCLC -34.8% | SN12C renal -44.8% | UO-31 renal -98.5% | TK-10 renal -33.4% | ACHN renal -35.4% | CAKI-1 renal -9.86%

COc1ccc(-c2nnc(-c3ccc4c(c3)nc(-c3ccccc3)n4C3CCCCC3)o2)cc1
inactive: HCT-15 colon 41.9% | HT29 colon 34.9% | SNB-75 CNS 98.7% | SNB-19 CNS 86% | U251 CNS 71.3% | PC-3 prostate 18.5% | SK-MEL-5 melanoma 24.9% | UACC-62 melanoma 43.7% | LOX IMVI melanoma 36.9% | SK-MEL-28 melanoma 88.5% | SK-MEL-2 melanoma 57.9% | EKVX NSCLC 73% | SN12C renal 65.4% | UO-31 renal 40.7% | TK-10 renal 68.9% | ACHN renal 60.5% | A498 renal 85.2% | CCRF-CEM leukemia 35.4% | MOLT-4 leukemia 31.5%

Cc1ccc(S(=O)(=O)NN/C(N)=N\S(=O)(=O)c2cc(C)c(Cl)cc2SCc2ccccc2)cc1
inactive: HCT-15 colon 109% | HT29 colon 107% | SNB-75 CNS 68.3% | SNB-19 CNS 86.9% | U251 CNS 83.9% | PC-3 prostate 71.6% | SK-MEL-5 melanoma 104% | UACC-62 melanoma 84.3% | LOX IMVI melanoma 92% | SK-MEL-28 melanoma 94.3% | SK-MEL-2 melanoma 86.9% | EKVX NSCLC 107% | SN12C renal 101% | UO-31 renal 77.9% | TK-10 renal 130% | ACHN renal 93.6% | A498 renal 91% | CCRF-CEM leukemia 74.1% | MOLT-4 leukemia 61.3%

N#Cc1cnn2c(-c3ccc(Cl)cc3)nc(NCCc3ccccc3)nc12
inactive: HCT-15 colon 103% | HT29 colon 80.7% | SNB-75 CNS 78.8% | SNB-19 CNS 100% | U251 CNS 97% | PC-3 prostate 73.7% | SK-MEL-5 melanoma 99.8% | UACC-62 melanoma 65.7% | LOX IMVI melanoma 84.9% | SK-MEL-28 melanoma 101% | SK-MEL-2 melanoma 89.1% | EKVX NSCLC 87.3% | SN12C renal 99.6% | UO-31 renal 72.9% | TK-10 renal 102% | ACHN renal 94.2% | A498 renal 101% | CCRF-CEM leukemia 96.4% | MOLT-4 leukemia 74.2%

CN1C[C@@H](c2ccc(Cl)cc2)[C@]2(NC(=S)N(c3ccccc3)C2=O)[C@@]12C(=O)NC1C=CC(Br)=C[C@H]12 (stereo partly specified)
inactive: HCT-15 colon 73.5% | HT29 colon 61.5% | SNB-75 CNS 69.6% | SNB-19 CNS 86.2% | U251 CNS 72.5% | PC-3 prostate 28.1% | SK-MEL-5 melanoma 64% | UACC-62 melanoma 74.3% | LOX IMVI melanoma 75.5% | SK-MEL-28 melanoma 95.4% | SK-MEL-2 melanoma 61.2% | EKVX NSCLC 71.1% | SN12C renal 46.1% | UO-31 renal 40.4% | TK-10 renal 87.2% | A498 renal 80.2% | CCRF-CEM leukemia 30.5% | MOLT-4 leukemia 21.4%

Reference: PubChem BioAssay (NCI)
